Screening data (PubChem)
Only some compounds are listed: those with a hit (about 11% of all), similar ones and a draw of the others.
AMA1-RON2 inh = disrupts binding of P. falciparum AMA1 to RON2. 0.2% of 360,000 active. Potency, µM (doses to about 58.2 µM), inactives show top-dose activity change, negative = inhibition, actives largely listed as inhibitors. AlphaScreen AMA1-biotinylated RON2 peptide binding;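 further: 0% = vehicle wells and -100% = peptide control; nearly all actives have a fitted effect of over 45% in size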
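AMA1 (3D7) with his tag at 25 nM final met compounds first, then biotinylated RON2 peptide at 25 nM; detection used donor plus acceptor beads, 10 µg/mL apiece, read by AlphaScreen after 30 min at room temperature.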
HCV inh = inhibitors of hepatitis C virus infection | Huh7.5.1 HCVcc-Cre infection, luciferase reporter, 44 h | Potency, µM (top dose mostly 41.8 µM), inactives show top-dose activity change, negative = inhibition, most hits filed as inhibitors | 3.4% of 340,000 active | AID 651820
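Infectious HCVcc-Cre (~0.5 moi) was added to cells just after compound, with cells seeded 4 h earlier at 1,000 per well. Luciferase activity after 44 h culture reported infection; substrate was incubated 15 min at room temperature before reading.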
Pf growth 48h = inhibits P. falciparum growth in the first generation, 48 h; P. falciparum luciferase growth in erythrocytes, 48 h; 5.9% of 310,000 active; Potency, µM (top dose mostly 28.7 µM), for inactives: top-dose activity change, negative = inhibition, actives largely listed as inhibitors
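Luminescence readout; reporter = integrated firefly luciferase in P. falciparum. RBC culture at 2% hematocrit, 0.1% parasitemia final, 37 C/5% CO2; decreased signal taken as growth inhibition.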
Pf growth 96h = P. falciparum growth inhibition at 96 hour, primary screen for plastid delayed-death inhibitors. P. falciparum luciferase reporter growth, 96 h. Potency, µM (highest dose often 28.7 µM), without a hit: at the highest dose activity change, negative = inhibition, usual class: inhibitors. 6.9% of 320,000 active. AID 504834
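Delayed-death screen, second-generation endpoint: infected erythrocytes, 2% hematocrit, 0.05% parasitemia final; 96 hours at 37 C, 5% CO2; luciferase detection reagent; luminescence decrease equals reduced growth.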
The depositor's hits bear a star; ? = inconclusive; . = no result shown; ! = not active in a repeat; [ ] = another dose, or the depositor's remark. The call rests on the fitted dose curve; in most records, active means well fitted curve in the direction sought with a large enough effect; inconclusive means small, poorly fitted or top-dose-only effect, or another doubt; inactive means no such curve, though single readings can be large; an effect the other way counts as inactive or inconclusive. Unless noted, on the % scale 0 is the no-effect control and ±100 the full control effect; potency means the concentration at half of the fitted maximal effect.

SMILES | AMA1-RON2 inh | HCV inh | Pf growth 48h | Pf growth 96h
C[C@]12C(=O)N(c3cccc(F)c3)C(=O)N1[C@@H]1c3ccccc3OC[C@@H]1[C@H]2c1ccccc1 | -13% | ? | ? | 8.3µM*
CC(C)CNC(=O)CSc1ccc(S(=O)(=O)N2CCN(C)CC2)cn1 | 4% | -1% | -1% | ?
CC(C)c1ccc(OCC(=O)NNC(=O)c2cnccn2)cc1 | 71% | 29% | ? | 10µM*
C=CCN(CC=C)C(=S)NC(=O)c1ccc(OC)c(Br)c1 | 0% | -30% | 10µM* | 15µM*
Cc1c(C(=O)OCC(C)C)[nH]c2c1C(=O)CC(c1ccco1)C2 (centres undefined) | 12% | ? | 12µM* | 0%
CCOc1ccc(CCNC(=O)Cc2ccc(NC3=NC4CS(=O)(=O)CC4S3)cc2)cc1OCC (centres undefined) | -11% | -1% | 0% | 33%
Cn1nc(C(F)(F)F)cc1C(=O)NC1CCCCCC1 | -5% | -7% | -2% | 49%
COc1ccc(CNC(=O)CSc2nnc3c(n2)[nH]c2ccc(F)cc23)cc1 | 3% | -7% | 2% | -4%
COc1ccccc1C(CNC(=O)c1ccc(C)c(S(=O)(=O)N2CCCCC2)c1)N1CCCC1 (centres undefined) | -1% | 3% | ? | 10µM*
OC(CNC1CCCCC1)COCCOc1ccc(Br)cc1 (centres undefined) | -5% | 7.9µM* | 10µM* | 12µM*
CCOC(=O)C1=C(c2ccccc2)NC(SCC)=C(C#N)C1c1cccnc1 (centres undefined) | 1% | -5% | ? | 8.3µM*
COc1ccc(CCNC(=O)c2ccc([N+](=O)[O-])cc2)cc1 | 12% | -14% | -2% | -14%
COc1ccccc1N(C)S(=O)(=O)c1ccc(C(=O)N2CCC2)cc1 | -4% | -28% | 1% | 11%
Cc1noc(C)c1CSCC(=O)OCC(=O)Nc1ccc(OC(F)(F)F)cc1 | 2% | . | . | .
N#C/C(=C/N1CCOCC1)c1ccccc1 | 0% | 3.2µM* | 50% | 7%
Cc1ccc(N(C)C(=O)c2ccc(CNc3c(N4CCC(C)CC4)c(=O)c3=O)cc2)cc1 | -2% | -4% | 9.3µM* | ?
O=C(/C=C/Nc1ccccc1)c1ccccc1 | 5% | 4% | . | 7.4µM*
NC(=O)c1sc2cc(C(F)(F)F)cnc2c1-c1ccccc1 | ? | 0% | ? | 8.3µM*
CC(C)(C)SCCNC(=O)/C=C/c1ccc(F)cc1 | -10% | 3% | ? | -5%
Cc1ccc(C(=O)Nc2ccncc2)c(Cl)c1 | -12% | ? | 4% | ?
CNC(=O)NC(=O)CSc1nc2sccc2c(=O)n1-c1ccccc1 | 37% | 9% | ? | ?
Fc1ccc(-c2csc(Nc3ccccn3)n2)cc1 | -1% | ? | 241% | 2%
CC(C)CCNC(=O)c1onc(CSc2nc3ccccc3[nH]2)c1C(=O)NCCC(C)C | 1% | 18% | ? | 2.3µM*
CCOC(=O)c1c(C)nc2sc(C(=O)Nc3ccc(OC)cc3)c(N)c2c1-c1ccc(OC)cc1 | -12% | 3.5µM* | . | 2.3µM*
Cc1nn(CC(=O)Nc2cccnc2)c(C)c1[N+](=O)[O-] | 3% | 2% | 29%[5.75 µM] | -5%
SMILES | AMA1-RON2 inh | HCV inh | Pf growth 48h | Pf growth 96h
CCn1c(=O)c([N+](=O)[O-])c(N2CCSCC2)c2ccccc21 | -27% | 14µM* | -15% | ?
Cc1ccc(S(=O)(=O)Cc2ccc(C(=O)N3CCC(C(N)=O)CC3)o2)cc1 | 18% | 12% | 48% | 10µM*
N#Cc1nc(Cc2cccc3ccccc23)oc1N1CCOCC1 | -20% | -14% | ? | 2.1µM*
CC(C)CCNC(=O)CN(Cc1ccccc1)C(=O)CCC(=O)Nc1ccccn1 | -12% | 11% | 3% | -28%
Cc1ccc(-c2nc3cccnc3s2)cc1NC(=O)C1c2ccccc2Oc2ccccc21 | -7% | 0%[8.37 µM] | ? | -20%
O=C(Nc1ccc(N2CCOCC2)cc1)c1cccc(S(=O)(=O)N2CCCCC2)c1 | 2% | 10µM*! | -30% | .
Cc1ccc(-n2ncc(C#N)c2/N=C/N2CCCCCC2)cc1 | 0% | 10µM* | ? | 52%
